Data reported in PubChem BioAssay (NCI).
Compounds without any hit were thinned out: in the full panel of roughly 83,000, 20% have a hit.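 Cell lines were cultured in 96-well plates, exposed to a single compound concentration, and assessed for percent growth 48 hours later.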 A number with no mark means an inactive call. The source made the active and inactive calls. The calls were made as follows: active = growth percent below 10; inactive = the rest.

Each compound was assayed on NCI-H522 lung (assay: NCI-60 one-dose screen, 48 h (100 = growth as untreated, 0 = no growth, -100 = all killed)). Conditions: 10 µM unless noted.

Row | SMILES | growth
1 | COC(=O)Nc1nc2ccc(S(=O)c3ccccc3)cc2[nH]1 (stereo not drawn) | 65.8%
2 | O=C(c1nn(-c2ccccc2)c2c1CC(NCc1ccc(F)cc1)CC2)N1CCCCC1 (stereo not drawn) | 89.3%
3 | CC(C)c1ccc(C(=O)Nc2nc3ccc(O)c(CN(C)C)c3s2)cc1 | 79.4%
4 | CCCNC(=O)Nc1ccc2cc3ccc(NC(=O)NCCC)cc3nc2c1 | 79%
5 | N=C(N)c1ccc(-c2ccc(-c3ccc(Cl)c(Cl)c3)s2)nc1 | -34.5% (active)
6 | CNc1nnc2n(-c3ccccc3)c(=O)c3cnn(-c4ccccc4)c3n12 | 41.8%
7 | COc1cc(OC)c(/C=C/C(=O)c2c(OC)cccc2OC)c(OC)c1 | -22.7% (active)
8 | Cn1c(I)c(C#CCO[Si](C)(C)C(C)(C)C)c(=O)[nH]c1=O | 74.2%
9 | CC1CCN(CCOc2ccc(CNc3ccc4nc(CCC5CCCCC5)[nH]c4c3)cc2)CC1 | 44.8%
10 | Cc1cn(-c2cc(NC(=O)c3cccc(C#Cc4cccc5[nH]nc(N)c45)c3)cc(C(F)(F)F)c2)cn1 | 39.9%
11 | CC1CN(S(=O)(=O)c2oc(-c3ccc(Cl)cc3)nc2C#N)CC(C)O1 (stereo not drawn) | -16.2% (active)
12 | N=C(N)c1ccc(-c2ccc(-c3ccccc3)o2)cc1 | -82.6% (active)
13 | CCCCCCC12CCC(=O)N1CCc1cncn12 (stereo not drawn) | 90%
14 | CCCCCCCCCCCCCCCCCCOc1ccccc1CC(=O)OCC[N+](C)(C)C | 2.19% (active)
15 | O=C(CN1CCOCC1)Nc1nc(-c2cc3ccccc3oc2=O)cs1 | 98.7%
16 | O=c1[nH]c(-c2ccccc2)nc2sc3cc(O)ccc3c12 | 75.5%
17 | Cc1cc(C(=O)O)c(C)n1-c1cccc(C(=O)O)c1 | 46%
18 | COc1ccc(C/C(C)=C(/c2ccc(OCCN(C)C)cc2)c2ccc(OC(=O)NCc3ccccc3)cc2)cc1 | 50.4%
19 | O=S(=O)(Nc1ccc(F)cc1F)c1ccc(-c2cnc(C3CC3)o2)cc1 | 13.4%
20 | Cc1ccc(NC(=O)Cn2cc(CN3CCN(c4ccnc5cc(Cl)ccc45)CC3)nn2)cc1 | 87.3%

Row | SMILES | growth
21 | Cc1cc(=O)oc2cc(OCc3nn4c(Nc5nc6ccccc6s5)c(-c5ccccc5)nc4s3)ccc12 | 76.6%
22 | OB1OCc2cc(/C=C/c3cccc(C(F)(F)F)c3)ccc21 | 3.78% (active)
23 | CC1(C)CC(=O)C2=C(C1)N(c1ccc(OC(F)(F)F)cc1)C(N)=C(C#N)C2c1ccc(Br)cc1F (stereo not drawn) | 88.6%
24 | C=C1CC[C@@H]2[C@](C)(COC(C)=O)[C@H](OC(C)=O)CC[C@@]2(C)[C@@H]1CC(Nc1ccc(S(=O)(=O)Nc2ncccn2)cc1)C1=CCOC1=O (stereo partly drawn) | -67.7% (active)
25 | COCCOc1cc2ncnc(N3CCN(c4ncc(S(=O)(=O)N5CCCCC5)cn4)CC3)c2cc1OCCOC | 84.4%
26 | COC(=O)[C@]1(C)CCC[C@]2(C)[C@H]3C[C@H]4C(C(C)C)=C[C@]3(CC[C@H]21)[C@@H]1C(=O)CC[C@H](OCCC#N)[C@@H]14 | 89.9%
27 | O=C1c2c(c3c4ccccc4[nH]c3c3ccc4ccccc4c23)C(=O)N1CCN1CCNCC1 | 66.2%
28 | COC(=O)c1nc(-c2ccc(C)cc2)oc1S(=O)(=O)c1cccc(OC)c1 | 33.8%
29 | COc1ccc2c(c1)CC[C@H](O)/C2=C/c1cc(OC)c(OC)c(OC)c1 | -19.2% (active)
30 | C=CC[Se]C(=O)Cc1c(C)n(C(=O)c2ccc(Cl)cc2)c2ccc(OC)cc12 | 8.54% (active)
31 | Cc1ccc(C)n1-c1ccccc1-n1c(C)ccc1C | 96.5%
32 | O=C(NNC(=O)c1ccc(NC(=O)c2ccccn2)cc1)Nc1ccc([N+](=O)[O-])cc1 | 100%
33 | CCCCCCCCCCCCCCCCOCCCOP(=O)(O)C1CCCN(O)C1=O (stereo not drawn) | 26.2%
34 | Cc1[nH]c(C(=O)Nc2ccccc2OC2CCNCC2)c(Cl)c1Cl | -24.7% (active)
35 | c1csc(-c2ccc(CNc3c4ccccc4nc4ccccc34)cc2)c1 | 28.9%
36 | O=C1/C(=C/c2ccccc2O)CC/C1=C\c1ccccc1O | 56%
37 | CN(C)S(=O)(=O)c1cccc(C(=O)Nc2nc(-c3ccc(F)c(F)c3)cs2)c1 | 25.2%
38 | COc1ccc(C/C(C)=C(\c2ccc(Cl)cc2)c2ccc(OCCN3CCCCC3)cc2)cc1 | 87.3%
39 | N#Cc1c(-c2ccc(Cl)cc2)nc(NN2C(=O)c3ccccc3C2=O)nc1N1CCOCC1 | 97.5%

The compounds below were run on A549/ATCC NSCLC in the same assay as above. Conditions: 10 µM unless noted.

Row | SMILES | growth
40 | COC(=O)Nc1nc2ccc(S(=O)c3ccccc3)cc2[nH]1 (stereo not drawn) | 57.7%
41 | O=C(c1nn(-c2ccccc2)c2c1CC(NCc1ccc(F)cc1)CC2)N1CCCCC1 (stereo not drawn) | 103%
42 | CC(C)c1ccc(C(=O)Nc2nc3ccc(O)c(CN(C)C)c3s2)cc1 | 80.6%
43 | CCCNC(=O)Nc1ccc2cc3ccc(NC(=O)NCCC)cc3nc2c1 | 95.9%
44 | N=C(N)c1ccc(-c2ccc(-c3ccc(Cl)c(Cl)c3)s2)nc1 | -45.6% (active)
45 | CNc1nnc2n(-c3ccccc3)c(=O)c3cnn(-c4ccccc4)c3n12 | 64.4%
46 | COc1cc(OC)c(/C=C/C(=O)c2c(OC)cccc2OC)c(OC)c1 | 6.84% (active)
47 | Cn1c(I)c(C#CCO[Si](C)(C)C(C)(C)C)c(=O)[nH]c1=O | 107%
48 | CC1CCN(CCOc2ccc(CNc3ccc4nc(CCC5CCCCC5)[nH]c4c3)cc2)CC1 | 55.3%
49 | Cc1cn(-c2cc(NC(=O)c3cccc(C#Cc4cccc5[nH]nc(N)c45)c3)cc(C(F)(F)F)c2)cn1 | 45.4%
50 | CC1CN(S(=O)(=O)c2oc(-c3ccc(Cl)cc3)nc2C#N)CC(C)O1 (stereo not drawn) | 100%
51 | N=C(N)c1ccc(-c2ccc(-c3ccccc3)o2)cc1 | -30.1% (active)
52 | CCCCCCC12CCC(=O)N1CCc1cncn12 (stereo not drawn) | 95.3%
53 | CCCCCCCCCCCCCCCCCCOc1ccccc1CC(=O)OCC[N+](C)(C)C | 11.5%
54 | O=C(CN1CCOCC1)Nc1nc(-c2cc3ccccc3oc2=O)cs1 | 105%
55 | O=c1[nH]c(-c2ccccc2)nc2sc3cc(O)ccc3c12 | 81.6%
56 | Cc1cc(C(=O)O)c(C)n1-c1cccc(C(=O)O)c1 | 71.4%
57 | COc1ccc(C/C(C)=C(/c2ccc(OCCN(C)C)cc2)c2ccc(OC(=O)NCc3ccccc3)cc2)cc1 | 55%
58 | O=S(=O)(Nc1ccc(F)cc1F)c1ccc(-c2cnc(C3CC3)o2)cc1 | 41.5%
59 | Cc1ccc(NC(=O)Cn2cc(CN3CCN(c4ccnc5cc(Cl)ccc45)CC3)nn2)cc1 | 93.4%

Row | SMILES | growth
60 | Cc1cc(=O)oc2cc(OCc3nn4c(Nc5nc6ccccc6s5)c(-c5ccccc5)nc4s3)ccc12 | 94.4%
61 | OB1OCc2cc(/C=C/c3cccc(C(F)(F)F)c3)ccc21 | 1.8% (active)
62 | CC1(C)CC(=O)C2=C(C1)N(c1ccc(OC(F)(F)F)cc1)C(N)=C(C#N)C2c1ccc(Br)cc1F (stereo not drawn) | 44.1%
63 | C=C1CC[C@@H]2[C@](C)(COC(C)=O)[C@H](OC(C)=O)CC[C@@]2(C)[C@@H]1CC(Nc1ccc(S(=O)(=O)Nc2ncccn2)cc1)C1=CCOC1=O (stereo partly drawn) | 44.7%
64 | COCCOc1cc2ncnc(N3CCN(c4ncc(S(=O)(=O)N5CCCCC5)cn4)CC3)c2cc1OCCOC | 102%
65 | COC(=O)[C@]1(C)CCC[C@]2(C)[C@H]3C[C@H]4C(C(C)C)=C[C@]3(CC[C@H]21)[C@@H]1C(=O)CC[C@H](OCCC#N)[C@@H]14 | 92.2%
66 | O=C1c2c(c3c4ccccc4[nH]c3c3ccc4ccccc4c23)C(=O)N1CCN1CCNCC1 | -21% (active)
67 | COC(=O)c1nc(-c2ccc(C)cc2)oc1S(=O)(=O)c1cccc(OC)c1 | 97.5%
68 | COc1ccc2c(c1)CC[C@H](O)/C2=C/c1cc(OC)c(OC)c(OC)c1 | 13.7%
69 | C=CC[Se]C(=O)Cc1c(C)n(C(=O)c2ccc(Cl)cc2)c2ccc(OC)cc12 | -5.21% (active)
70 | Cc1ccc(C)n1-c1ccccc1-n1c(C)ccc1C | 101%
71 | O=C(NNC(=O)c1ccc(NC(=O)c2ccccn2)cc1)Nc1ccc([N+](=O)[O-])cc1 | 100%
72 | CCCCCCCCCCCCCCCCOCCCOP(=O)(O)C1CCCN(O)C1=O (stereo not drawn) | 17.8%
73 | Cc1[nH]c(C(=O)Nc2ccccc2OC2CCNCC2)c(Cl)c1Cl | 27.3%
74 | c1csc(-c2ccc(CNc3c4ccccc4nc4ccccc34)cc2)c1 | 26.7%
75 | O=C1/C(=C/c2ccccc2O)CC/C1=C\c1ccccc1O | 93.8%
76 | CN(C)S(=O)(=O)c1cccc(C(=O)Nc2nc(-c3ccc(F)c(F)c3)cs2)c1 | 60.1%
77 | COc1ccc(C/C(C)=C(\c2ccc(Cl)cc2)c2ccc(OCCN3CCCCC3)cc2)cc1 | 98.1%
78 | N#Cc1c(-c2ccc(Cl)cc2)nc(NN2C(=O)c3ccccc3C2=O)nc1N1CCOCC1 | 107%
